Many of the other results were omitted from the sample, so hits are more common in it than they were.
Pf Dd2 inh: blocks in vitro growth of P. falciparum Dd2 | actives 4.3% (n = 120,000) | P. falciparum Dd2 growth, SYBR Green, 72 h | Potency, µM (doses to about 28.9 µM), actives largely listed as inhibitors; active = well fitted inhibition curve with a large enough effect; note: nearly all actives have a fitted effect of over 65% in size
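Readout: SYBR Green fluorescence, 485 nm excitation, 535 nm emission, after ~16 h lysis at 37C. Before that, Dd2-infected red cells (2.5% hematocrit) grew 72 h with compound, 29 uM top final concentration.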
Large screens that a line does not name were inactive.

Cc1nc2c(c(-c3ccc(O)cc3)n1)CN(CC1CC1)CC2	none
O=C(Cc1ccccc1Cl)NC1CCN(c2cc(C(F)(F)F)ncn2)CC1	none
COCc1nc(-c2ccc(OC3CN(C(=O)c4cc(C)n(C)n4)C3)cc2)no1	Pf Dd2 inh 7.9µM
COCCN1CCC(C(=O)Nc2ccc(Oc3ccccc3F)cc2)CC1	Pf Dd2 inh 13µM
CCC(CC)C(=O)N1CCC2(CC1)C(=O)N(C)c1ccccc12	none
Fc1ccc2nc(CO[C@H]3CN(Cc4ccccc4)C[C@H]3F)[nH]c2c1	Pf Dd2 inh 12.6µM
CNC(=O)[C@@H](c1ccccc1)N1CCC[C@H]1C(=O)NCc1ccncc1	none
COc1ccc(NC(=O)N2CC[C@H]3CC(=O)N(CCN4CCNC4=O)CC[C@H]3C2)cc1	none
O=S(=O)(NC[C@H]1OC[C@@H](NCc2ncc[nH]2)[C@@H]1O)c1ccccc1	none
NCCc1cccc(CN2CCCC(COc3ccccc3F)C2)c1 (stereo not given)	Pf Dd2 inh 2µM
CN1C(=O)CCC2(CNC(=O)c3cccn3C)CCC=C12 (stereo not given)	none
COc1ccc(CNC(=O)N2CC(c3nc(CCOCC4CCOCC4)no3)C2)cc1	none
Cc1noc(C)c1-c1cc2cc(C(C)C)oc2c(-c2c(C)noc2C)n1	none
CCOc1ccccc1C1NC(=O)N(CC(=O)Nc2ccc(C(C)=O)cc2)C2=C1C(=O)OC2 (stereo not given)	none
CCOc1ccc(Nc2c3c(nc4nncn24)CCC3)cc1	none
CCn1nccc1C(=O)N1CCN(Cc2ccc(=O)n(C)c2)CC1	none
O=C(NCCc1cnccn1)c1cccc(S(=O)(=O)NC2CCOC2)c1 (stereo not given)	none
O=C(Nc1cnc(-c2ccc(C(F)(F)F)cc2)nc1)C1CCOC1 (stereo not given)	none
COc1cc(-c2noc(CN3CCN(c4cccc(Cl)c4)CC3)n2)cc(OC)c1OC	none
COc1ccc(-c2oc3ncn4nc(-c5ccccc5C)nc4c3c2-c2ccc(OC)cc2)cc1	none
CCOCCOC1CCN(C(=O)c2c[nH]c3ccccc23)CC1	none
Cc1cccc(C2N3CC4(C(C)C)CN2CC(C(C)C)(C3)C4=O)c1 (stereo not given)	none
Cc1cc(C(=O)N2CCN(C(=O)N3CC4CC(C3)[C@H]3CCCC(=O)N3C4)CC2)n(C)n1 (stereo not given in full)	none
COc1ccc(N2CC(C(=O)NCCc3ccc(F)cc3)NC2=O)cc1 (stereo not given)	none
COC(=O)[C@@H]1Cc2c([nH]c3ccccc23)[C@@H]2C[C@@H](NCCNC(C)=O)C[C@@H](c3cccc(Cl)c3)N12	Pf Dd2 inh 11.2µM
CCOc1ccccc1NC(=O)N1CC2CC(C1)[C@H]1CCCC(=O)N1C2 (stereo not given in full)	none
Cc1cc(C)c(NC(=O)COc2ccc3c(C)cc(=O)oc3c2)c(C)c1	none
O=C(c1ccn[nH]1)N1CCC(Oc2ncccc2C(=O)N2CCCCC2)C1 (stereo not given)	none
COC[C@@H]1CN(c2cnccn2)C[C@H]1C(=O)N1CCc2ccccc2C1	none
CCOc1cc(C(=O)NC2CCN(c3cc(-c4ccccc4)[nH]n3)C2)cc(OCC)c1OCC (stereo not given)	Pf Dd2 inh 5.01µM
Cc1ccc(-c2cc(N3CCCN(C(=O)Cc4ccccc4)CC3)n[nH]2)cc1C	none
CCOC(=O)C1CCCN(S(=O)(=O)c2cc(Br)cc3c2N(C(=O)CC)CC3)C1 (stereo not given)	Pf Dd2 inh 3.5µM
O=C(OCc1ccccc1)N1CCOCC12CCN(Cc1ccc3[nH]ccc3c1)CC2	Pf Dd2 inh 7.1µM
NC(=O)C1CCN(C(=O)c2ccc3c(c2)N(Cc2cccc(Cl)c2)C(=O)c2ccccc2S3(=O)=O)CC1	none
O=C(c1cccc(-n2cnnc2)c1)N1CCCCCC1c1cccc(F)c1 (stereo not given)	none
O=C(NCC1CN(C(=O)CCc2ccccc2)CC12CN(c1ccccc1)C2)c1ccccc1 (stereo not given)	none
COC1C(=O)N(c2cccc(F)c2)C12CCN(C(=O)CC1CCN(C(C)=O)CC1)CC2 (stereo not given)	none
COc1cccc([C@@H]2CN(C(=O)Cc3ccc(F)cc3)C[C@H]2C(=O)O)c1OC	none
Cc1ccc(NC(=O)CN2C(=O)NC3(CCOCC3)C2=O)cc1C	none
Cc1nn(-c2ccc(C(C)C)cc2)c(C)c1[C@@H]1C=C[C@@H](NC(=S)NC2CCCCC2)C1	none
O=C(C1CC1)N1CCCC(Nc2ccc(F)c(F)c2)C1 (stereo not given)	none
Cc1cc(C(=O)N2CCc3c(nc(-c4ccc(F)cc4)[nH]c3=O)C2)nn1C	none
O=C(CCC1CCCN(S(=O)(=O)c2cccc(F)c2)C1)NC1CCCCC1 (stereo not given)	none
COCCNC(=O)c1nc2nc(-c3ccccc3)c(Cl)cc2n1C	none
CCC(C)NC(=O)C1COC2(CCN(C(=O)c3ccc(OC)cc3)CC2)N1C(=O)c1ccc(C)cc1 (stereo not given)	none
COCCN1C(=O)c2ccccc2C(C(=O)NCc2ccco2)C12CCCC2 (stereo not given)	none
CCCCNC(=O)CN1C(=O)COc2ccc(S(=O)(=O)N3CCCC3)cc21	none
